The supplement of paper PMC11417369
± gives the standard deviation of the averaged measurements. The full ranking holds about 25,000 sequences; the median of “ln(normalized median fluorescence intensity)” is about 10, and the highest 2% start at about 12. Shown is part of a subset that was picked to be rich in the highest values.

system: PfAP2-G AP2 domain (GST-tagged); assay: gcPBM binding intensity (ln(normalized median fluorescence intensity)); higher = stronger DNA binding
Outline: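 The highest Masliner-normalised natural-log median intensity across replicate spots of either probe orientation is reported as binding intensity. GST-tagged P. falciparum DNA-binding domains expressed in E. coli were applied for 1 h to an Agilent 4 × 180k array of primer-extended double-stranded 36-bp intergenic genomic probes plus negative controls, and bound protein was detected with Alexa488 anti-GST antibody and scanned at 488 nm.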

| Sequence | gcPBM binding intensity (ln) |
| --- | --- |
| GAAAAAAGAAAAAAAAGTACATATATTTAATAAGAC [XGTACX_site6912] | 11.4 ± 0.86 |
| TTTGTTGGTATGGTTACACACATTTAGGAAATAAAA [CACACA_site1411] | 10.4 ± 0.34 |
| GATCATTTAAAATAAGTAATATTTTTTTTACTTTTG [TGCATGCA_negctrl_site602] | 9.62 ± 0.26 |
| AATAAATTATTATGTACACACATAATAGTATATATA [CACACA_site1820] | 11.4 ± 0.85 |
| TAATGACAATAAAAATAAATAAATAAAAAAAAAAAA [TGCATGCA_negctrl_site321] | 9.51 ± 0.59 |
| GTATTATAAAAAGGAAGTACATATATACATATTATA [XGTACX_site1271] | 11.3 ± 0.75 |
| TTAAAAAAAAAAAAAAGTACACACTTATAAAATATT [XGTACX_site1630] | 11.6 ± 0.91 |
| ATATTAATATATGTGGCACACATGTGGAGTCCTATT [CACACA_site213] | 10.7 ± 0.43 |
| ATATAATATTTATATGTACACACCTTAATCCTTAAA [CACACA_site3555] | 11.3 ± 0.81 |
| TATACAATATATTTTGGTACACAAACAAAAAAATAT [XGTACX_site2522] | 11.2 ± 0.82 |
| AATGTACACGCACCCACACACAAACAAATATAAATA [CACACA_site7319] | 11.4 ± 1 |
| TAAGTTATATGTACTACACACGTACACAAAATAAGA [CACACA_site9237] | 11.8 ± 1 |
| AAAGGTGTATATAATACACACGTGTGATTAAAATTG [CACACA_site8104] | 10.13 ± 0.064 |
| AAAACAAATGAGTACACACACATAAAAATTGAAAAT [CACACA_site199] | 11.5 ± 0.9 |
| ATAGCCAAAAATCATGCACACCTAAAAAAAAAAAAA [CACACA_site8826] | 10.1 ± 0.6 |
| ATACACATAACATATATATATATATATATATATATC [CACACA_negctrl_site278] | 9.73 ± 0.057 |
| ACATCATATTAAGAAAGTACAAAAAGAGAACATATA [XGTACX_site1268] | 11 ± 0.4 |
| TATAGGTAAATGGACACACACATATTTATATTTATA [CACACA_site7683] | 10.9 ± 0.58 |
| TGATCTTTACACATATTATATATATATAAAAAAAAA [XGTACX_negctrl_site360] | 9.99 ± 0.26 |

| Sequence | gcPBM binding intensity (ln) |
| --- | --- |
| ATGTACATTTTTTTCACACATACATTAATTTATGAG [CACACA_site5801] | 11.3 ± 0.87 |
| TATGTGCATATAAACTCACACATTGTATATTACATG [CACACA_site6106] | 10.14 ± 0.035 |
| TATATATATATATTATGTACTCATTTATTATCTTTT [XGTACX_site8051] | 11.4 ± 1.1 |
| TATTTGATAAAAAAAAGTACTAGAATTTCGCTTTTG [XGTACX_site7754] | 11.1 ± 0.7 |
| AATAAAAAAAATAGCATACACACATATATACATATA [CACACA_site659] | 9.75 ± 0.028 |
| TATTTTCAAAATGTTGTACACACAAAAAAAAAAAAA [CACACA_site8437] | 11.5 ± 1.1 |
| AAAGAAAAAAAAAAAAGTACATAAATATAAAAAGAA [XGTACX_site6753] | 11.5 ± 0.89 |
| TAAATTTAAAATGACACACACTAAAATTATTTAAGT [CACACA_site4816] | 10.05 ± 0.021 |
| ATGGACTTTTATAGTTGTACATACTATGAGAACTTT [XGTACX_site2800] | 11.7 ± 0.85 |
| AATGTGAAAACGTGTACACATTTTATTTAATTTATC [CACACA_site5966] | 11.6 ± 0.98 |
| ATTTTTTCTGTCTTAATTGGACCCACTGCAAATGGG [CACACA_negctrl_site1158] | 10.9 ± 0.54 |
| ACATATATATATATATATATATATATATTTATTTAT [CACACA_negctrl_site734] | 10.2 ± 0.39 |
| TATATATAAAAAAAAAGTACATATAATATAATATTT [XGTACX_site7902] | 11.5 ± 1 |
| TTTTTTTTTTTTTAATGTACCCATGGGCACATAGGT [XGTACX_site486] | 11.4 ± 1 |
| TATTATATATATAGGTGTACGCATTTGTCCTTTATA [XGTACX_site1385] | 11.7 ± 1.1 |
| CTTTATATATAGTGTACACATTAAACAAATCTCAAT [CACACA_site5845] | 11.6 ± 1 |
| TTTATTATTTTTAGGAGTACACAAAATAAAACAAAT [XGTACX_site8841] | 11.6 ± 1 |
| ATATGACGTAGTGGTGTACACACATGGTACCTTTAT [CACACA_site8436] | 11.9 ± 1.1 |
| TACCTACACTTTTGGAGTACAATTAAAAAAAAAAAA [XGTACX_site1403] | 11.5 ± 1.1 |

| Sequence | gcPBM binding intensity (ln) |
| --- | --- |
| TATTCATATTTAAAGGTGCAATATTTATTTTGTACA | 10.2 ± 0.18 |
| ATACACACTTAAAAAAGTACTTAACTACATGAATTG [XGTACX_site1203] | 11.1 ± 0.59 |
| TGTAATAATTATTGCACGCACACAAAAACCTATAGA [CACACA_site2932] | 10.7 ± 0.4 |
| TATATATATATATATGCATGTACATATATTTGTTAT [TGCATGCA_site379] | 11.1 ± 0.42 |
| TTTACACGTACGTGTACACACAAAAATATGTTTTTA [CACACA_site995] | 11.6 ± 0.89 |
| TTATTTTCAAAATGTTGTACACACAAAAAAAAAAAA [XGTACX_site3151] | 11.4 ± 0.93 |
| AAGGGGAAAAAAAAAAGTACACAAACATAGGATAAT [XGTACX_site377] | 11.7 ± 1 |
| GTGAAATTATTTCCGTGTACACATAAATATATATTT [XGTACX_site3989] | 11.8 ± 0.99 |
| ACTTTCAAGGATGTACGTACATATGTATTTTATAAC [XGTACX_site6714] | 11.7 ± 0.91 |
| TATATATATATAAGAAGTACAGAAAATTAGAAAAAA [XGTACX_site8773] | 11.7 ± 1.1 |
| AAAAAAAAATTAAAAACACACATATATATATATATA [CACACA_site1580] | 9.9 ± 0.67 |
| ATATATATATAAAGGAGTACATACATTAAAAAAAAA [XGTACX_site1095] | 11.7 ± 1 |
| TATATATATATATATTGTACATATATTATTATATAT [XGTACX_site7447] | 10.9 ± 0.53 |
| AAATAATTTATAAATAAATACATTGTTACTTTTTCT [GTGCAC_negctrl_site639] | 9.62 ± 0.29 |
| AAGTTATTTATATATACACACAAATATAAATAATAT [CACACA_site1228] | 9.97 ± 0.014 |
| ATTTAAATAATATGTACACACATTTAAAAAGTTATA [CACACA_site7347] | 11.6 ± 0.94 |
| ATTTTTTTTAATTTGTACAAATTTTGTTCACAATTT [CACACA_negctrl_site1301] | 10.8 ± 0.4 |
| AAAAAGAAAAAAGAAAGTACAAATATACACATTTTT [XGTACX_site3343] | 10.9 ± 0.54 |
